# High-throughput results deposited in PubChem BioAssay by National Center for Advancing Translational Sciences (NCATS).
# Shown are actives, neighbours in structure and some others; about 17% of the full set was active somewhere.
# HT1080NT lethal – qHTS for induction of synthetic lethality in tumor cells producing 2HG: qHTS for the HT-1080-NT fibrosarcoma cell line. HT-1080-NT fibrosarcoma viability, CellTiter-Glo ATP luminescence, 48 h. Potency, µM (series often up to 46.1 µM), without a hit: at the highest dose activity, negative = less viability, hits mostly cytotoxic. 360,000 compounds, 1.6% hits;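 further: NT is the 2HG producing partner of a matched IDH1 knockdown line; 0% = DMSO-treated cells and -100% = media-only wells without cells; nearly all actives have a fitted effect of over 55% in size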
#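 A 48-hour cytotoxicity screen used HT-1080-NT cells plated 2 hours before compound delivery. ATP-based CellTiter-Glo luminescence measured viability, normalized to DMSO and no-cell controls.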
# HT1080 IDH1KD tx – qHTS for induction of synthetic lethality in tumor cells producing 2HG: qHTS for the HT-1080-IDH1KD cell line; HT-1080 IDH1 knockdown viability, ATP luminescence, 48 h; Potency, µM (highest dose often 46.1 µM), for the others: at the top dose activity, negative = toxicity, most hits filed as cytotoxic; 360,000 compounds, 2% hits; AID 686971, 2013;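 further: 0% = DMSO wells and -100% = cell-free medium wells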
#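 Knockdown cells (IDH1KD HT-1080) received compounds 2 h after plating at 750 cells/well and were kept 48 h at 37 °C in 5% FBS RPMI. A CellTiter-Glo luminescence read gave % activity for curve fitting.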
# TGFb inhibitor – qHTS for Inhibitors of TGF-b | HepG2 CAGA-GFP TGF-b/SMAD3 reporter, GFP fluorescence, 18 h; TGF-beta stimulated, 500 pg/mL final | Potency, µM (titrated, usually from 46.1 µM), inactives show top-dose activity, negative = inhibition, actives largely listed as inhibitors | AID 588855, 2011 | 410,000 compounds, 1.2% hits; further: on the % scale 0 is the no-effect control and ±100 the full control effect; nearly all actives have a fitted effect of over 65% in size
#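 First, reporter cells (HEPG2 CAGA-GFP) rested 2 h at 37 degrees C. Next, compounds were pinned in and TGF-beta added to 500 pg/mL final. After 18 h, GFP was imaged per cell and summed per well.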
# DT40 TDP1 no CPT – qHTS for Inhibitors of human tyrosyl-DNA phosphodiesterase 1 (TDP1): qHTS in cells in absence of CPT | DT40 Tdp1-/- hTDP1 cells, no CPT, ATP luminescence, 48 h | Potency, µM (titrated, usually from 46.2 µM), for inactives: at the top dose activity change, negative = growth inhibition, actives largely listed as inhibitors | 420,000 compounds, 15% hits | AID 686978, 2013; further: on the % scale 0 is the no-effect control and ±100 the full control effect; nearly all actives have a fitted effect of over 55% in size
#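 Cells were dispensed at 400 per well, compounds added by pin tool, plates incubated ≥48 hr at 37 °C, then CellTiter-Glo added for 30 min at room temperature before luminescence reading. Line: DT40 Tdp1-/- complemented with hTDP1; camptothecin omitted.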
# DT40 TDP1 CPT – qHTS for Inhibitors of human tyrosyl-DNA phosphodiesterase 1 (TDP1): qHTS in cells in presence of CPT; chicken DT40 Tdp1-/-;hTDP1 cells + 20 nM CPT, ATP luminescence, 48 h; Potency, µM (doses to about 46.2 µM), without a hit: top-dose activity change, negative = growth inhibition, actives largely listed as inhibitors; 420,000 compounds, 12% hits; AID 686979, 2013; further: on the % scale 0 is the no-effect control and ±100 the full control effect; nearly all actives have a fitted effect of over 55% in size
#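 Cell growth measured by CellTiter-Glo luminescence after a minimum 48 h, 37 C compound exposure with 20 nM CPT in Tdp1-knockout DT40 cells stably expressing hTDP1, seeded 400/well; qHTS titration format.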
# HepG2 viability – qHTS for Inhibitors of TGF-b: Cytotox Counterscreen. HepG2 CAGA-GFP viability, ATP luminescence, 18 h. Potency, µM (series often up to 46.1 µM), without a hit: at the highest dose activity change, negative = cytotoxicity, most hits filed as cytotoxic. 410,000 compounds, 0.76% hits. AID 588856, 2011
#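 CellTiter-Glo luminescence gave cytotoxicity after 18 hours at 37 degrees C. The cells were HepG2 CAGA-GFP in 1% FBS DMEM, stimulated with 500 pg/mL TGF-beta after compound addition. %Activity was normalised to no-cell wells (complete cell-killing) and DMSO (no toxicity), and curves were fitted and classified.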
# * marks the source's active call; other numbers are inactive results; ? = inconclusive; / = no result given. The call rests on the fitted dose curve; in most records, active means well fitted curve in the direction sought with a large enough effect; inconclusive means small, poorly fitted or top-dose-only effect, or another doubt; inactive means no such curve, though single readings can be large; an effect the other way counts as inactive or inconclusive. Potency means the concentration at half of the fitted maximal effect.
SMILES,HT1080NT lethal,HT1080 IDH1KD tx,TGFb inhibitor,DT40 TDP1 no CPT,DT40 TDP1 CPT,HepG2 viability
COc1cccc(C(=O)Oc2c(Br)cc(Br)cc2/C=N/NC(=O)c2cc(C)[nH]n2)c1,?,?,-20%,9.2µM*,6.5µM*,-15%
Cc1cc(C)c2[nH]c(O)c(N=NC3=NC(=O)CS3)c2c1,1%,8%,-26%,?,-13%,-11%
OC[C@@H]1CN(Cc2ccc(-c3ccccc3)cc2)C[C@H](n2cnc3c(NCc4ccncc4)ncnc32)O1,?,23µM*,?,3.3µM*,2.9µM*,-23%
COc1cc(NS(=O)(=O)c2ccc3c(c2)CCCN3C(C)=O)cc(OC)c1OC,/,/,-3%,9.2µM*,8.2µM*,-16%
CC(=O)NCCNc1nc(NC(C)C)nc2ccsc12,?,17%,-6%,4%,5%,1%
Cc1noc(C)c1C(=O)N1CCC2(CC1)CCN(c1ccccn1)CC2,/,/,/,?,-15%,/
COC(=O)/C=c1\sc2ncnn2c1=O,2%,-3%,-5%,13µM*,5.8µM*,-11%
O=C(Nc1ccc(S(=O)(=O)N2CCN(Cc3ccccc3)CC2)cc1)c1cnccn1,-6%,-13%,0%,5.2µM*,9.2µM*,5%
Cc1ccc(C(=O)Cc2ccccc2)o1,2%,4%,-17%,-1%,-16%,-10%
Cc1c(C)n(Cc2ccccc2)c2ccc(C(=O)NCC(C)c3ccccc3)cc12 (stereo unspecified),/,/,0%,?,?,-31%
Cc1cccc(OCCn2c(NC(=O)c3ccco3)nc3ccccc32)c1,-18%,-28%,-6%,?,26µM*,-24%
CCOC(=O)c1c(NC(=O)CSc2cn(CCNC(=O)c3c(F)cccc3F)c3ccccc23)sc2c1CCC2,/,/,?,?,?,-3%
Cc1nn(C)cc1C(C)NC(=O)c1cc(COc2ccc(F)c(F)c2)on1 (stereo unspecified),-2%,-1%,-14%,?,?,-20%
CC(C)(C)OC(=O)N1C[C@H](O)C[C@H]1C(=O)OCC(=O)c1ccc([N+](=O)[O-])cc1,3%,13%,0%,?,16µM*,-6%
CC(C)Oc1ccc(S(=O)(=O)N2CCOCC2)cc1NC(=O)CSC(=S)N1CCCC1,-7%,-14%,-19%,21µM*,?,-4%
Cc1cc(/C=C2\SC(=S)NC2=O)c(C)n1-c1cccc(O)c1,-10%,-15%,-1%,7%,-19%,-18%
O=C(NCc1ccccc1CN1CCCC1)c1ccc(S(=O)(=O)Nc2ccccc2F)cc1,-4%,-10%,-25%,?,-29%,-15%
CCOC(=O)c1cc(-c2ccc(C)cc2)n(CCC(=O)Nc2nc3c(C)cccc3s2)c1C,/,/,?,?,?,-16%
O=C(c1cc(-c2ccc(Br)cc2)n[nH]1)N1CCN(S(=O)(=O)c2ccc(Cl)s2)CC1,/,/,0%,?,?,-27%
O=[N+]([O-])c1cc(/C=N/O)ccc1Oc1cccc(Cl)c1,-3%,-2%,-3%,-9%,1%,-23%
O=C(Nc1ccc(Br)cc1)c1cc(S(=O)(=O)N2CCc3ccccc32)ccc1F,/,/,-26%,15µM*,15µM*,3%
Cc1ccc(OCC(=O)N2CCc3ccccc3C2)cc1,0%,12%,16%,?,4%,-2%
